The values that follow come from PubChem BioAssay (Tox21).

Records with an inconclusive call do not appear. The source made the active and inactive calls. The call rests on the fitted dose curve; in most records, active means well fitted activation curve with a large enough effect in the repeat runs; inconclusive means weak or mixed curves; inactive means flat fitted curve, though single readings scatter.
On the % scale 0 is the no-effect control and ±100 the full control effect; potency means the concentration at half of the fitted maximal effect.

The assay can be described thus: A CellTox Green Cytotoxicity Assay to monitor cytotoxicity in HEK293 cells - 40 hour (AID 1224871). Further: nearly all actives have a fitted effect of over 45% in size. As to conditions: CellTox Green fluorescence; series mostly up to 76.8 µM; cytotoxicity increase: at the top concentration. The text has this: National Center for Advancing Translational Sciences [NCATS]
NIH Chemical Genomics Center [NCGC]
U.S. Environmental Protection Agency [EPA]
National Institutes of Environmental Health Sciences [NIEHS]
National Toxicology Program [NTP]
Cell-based models are critical for drug discovery. Determining the natural cytotoxic effects resulting from test compounds is an essential research activity. A CellTox Green Cytotoxicity Assay to monitor cytotoxicity in real time of continues cell culture during 40 hours of the compound treatment was used to screen Tox21 10K library compounds in Hek293 cells. CellTox Green Cytotoxicity Assay is a nonlytic, homogeneous, biofluorescent method to measure cytotoxicity in cell culture after experimental manipulation. The assay system uses a proprietary asymmetric cyanine dye that is excluded from viable cells but preferentially stains the dead cell's DNA. […] Viable cells produce no appreciable increases in fluorescence. Therefore, the fluorescence signal produced by the binding interaction with dead cell DNA is proportional to cytotoxicity.
The mixture of Hek293 cell suspension and reagents were dispensed at 600cells/6 ul/well in 1536-well tissue culture treated black solid bottom plates using a Multidrop dispenser. After the assay plates were incubated at a 37 C/5% CO2 incubator for 5 hours, 23 nL of compounds dissolved in DMSO, positive and negative controls was transferred to the assay plate by a pintool work station. The plates were incubated at 37 C for 40 hours. The fluorescence intensity were measured at 0h, 8h, 16h, 24h, 32h and 40h time points using ViewLux plate reader during compound treatment.
Consider `CCOC(=O)c1ccc(OCCN2C[C@H](O)[C@@H](O)[C@H](O)[C@H]2CO)cc1`, for which the “cytotoxicity increase” value is -0.508% [at 35.3 µM] (inactive).

As to `C=C(C)C(=O)OCCCCCCCCCCCCC`, the “cytotoxicity increase” value was -2.74% (inactive).

Turning to `COc1cc(N)c(Cl)cc1C(=O)NC1CCN(CCCOc2ccc(F)cc2)CC1OC` (stereo not given), the “cytotoxicity increase” value is 4.65% [at 35.3 µM] (inactive).

For `CCc1ccccc1`, the “cytotoxicity increase” value is -7.17% (inactive).

As to `Oc1cccc(O)c1O`, the “cytotoxicity increase” value is -2.78% (inactive).

`O=C1Cc2ccccc2N1c1c(Cl)cccc1Cl`: the “cytotoxicity increase” value was 3.78% (inactive).

On to `COc1ncnc(NS(=O)(=O)c2ccc(N)cc2)c1OC`, for which the “cytotoxicity increase” value is -1.25% [at 35.3 µM] (inactive).

Consider `O=C(/C=C/c1ccc(O)c(O)c1)O[C@@H]1C[C@@](OC(=O)/C=C/c2ccc(O)c(O)c2)(C(=O)O)C[C@@H](O)[C@@H]1O`, for which the “cytotoxicity increase” value was -13% [at 35.3 µM] (inactive).

As for `C=C(C)[C@@H]1CCC2=CCC[C@@H](C)[C@]2(C)C1`, the “cytotoxicity increase” value was 8.26% (inactive).

Turning to `CC(CCC(=O)O)C(=O)O` (stereo not given), the “cytotoxicity increase” value is 0.139% (inactive).

Consider `CC/C=C1/OC(=O)c2ccccc21`, for which the “cytotoxicity increase” value is 14.1% (inactive).

`C1COC1`: the “cytotoxicity increase” value was -0.0301% (inactive).

Take `CC(=O)OCCN(CCOC(C)=O)c1ccc(N=Nc2ccc([N+](=O)[O-])cc2C#N)cc1`: the “cytotoxicity increase” value was -21.2% (inactive).

`c1cc(N(CC2CO2)CC2CO2)ccc1Cc1ccc(N(CC2CO2)CC2CO2)cc1` (stereo not given): the Potency is 49 µM (active).

As to `C=COCC(C)C`, the “cytotoxicity increase” value was -38.2% (inactive).

As to `Cc1ccc(OC(=O)c2ccccc2O)cc1`, the Potency is 49 µM (active).

On to `NCCNCCO`, for which the “cytotoxicity increase” value is -1.21% (inactive).

`CC1=Nc2ccc3ccccc3c2C1(C)C`: the “cytotoxicity increase” value is 20.4% (inactive).

As to `CCOc1ccccc1O[C@H](c1ccccc1)[C@H]1CNCCO1`, the “cytotoxicity increase” value is -2.87% [at 35.3 µM] (inactive).

As to `CCCCCCCCCCC(=O)O`, the “cytotoxicity increase” value was -2.74% (inactive).

As for `O=C(O)c1ccc(OCCCOc2ccc(C(=O)O)cc2)cc1`, the “cytotoxicity increase” value was 3.92% [at 35.3 µM] (inactive).

Take `CCOC(=O)/C=C/C(=O)OCC`: the “cytotoxicity increase” value is -7.44% (inactive).

In the case of `NNC(=O)CP(=O)(c1ccccc1)c1ccccc1`, the “cytotoxicity increase” value is -3.62% [at 35.3 µM] (inactive).

For the compound `COC(=O)c1nc(Cl)c(Cl)nc1N`, the Potency is 13.4 µM (active).

In the case of `C1C[C@@H]2[C@H]3CC[C@H](C3)[C@@H]2C1`, the “cytotoxicity increase” value is 13.1% (inactive).

`CC(CN(C)C)C(C)(O)Cc1ccc(Cl)cc1` (stereo not given): the “cytotoxicity increase” value was -2.19% [at 35.3 µM] (inactive).

Regarding `OC(CCN1CCCC1)(c1ccccc1)C1CCCCC1` (stereo not given), the “cytotoxicity increase” value was 0.673% [at 35.3 µM] (inactive).

With `CCOC(C)=O`, the “cytotoxicity increase” value is -2.04% (inactive).

Take `CC(C)C(O)(c1ccc(OC(F)(F)F)cc1)c1cncnc1` (stereo not given): the “cytotoxicity increase” value is 5.9% (inactive).

As to `O=C1c2ccccc2C(=O)C1c1nc2ccccc2c(Br)c1O`, the “cytotoxicity increase” value was 12.6% (inactive).

In the case of `C[C@H]1c2cccc(O)c2C(O)=C2C(=O)[C@]3(O)C(O)=C(C(N)=O)C(=O)[C@@H](N(C)C)[C@@H]3[C@@H](O)[C@@H]21`, the “cytotoxicity increase” value is 3.92% [at 35.3 µM] (inactive).

`CC1CC(OC(=O)C(O)c2ccccc2)CC(C)(C)N1C` (stereo not given): the “cytotoxicity increase” value is 2.27% [at 35.3 µM] (inactive).

Take `CCC(C)(C)OC`: the “cytotoxicity increase” value is -2.84% (inactive).

Turning to `CN1C(=O)OC(C)(C)C1=O`, the “cytotoxicity increase” value was 10.3% (inactive).

For `Cc1c(C)c2c(c(C)c1OC(=O)CCC(=O)OCCO)CC[C@@](C)(CCC[C@H](C)CCC[C@H](C)CCCC(C)C)O2`, the “cytotoxicity increase” value is -8.24% [at 35.3 µM] (inactive).

For `CCCC(=O)C(=O)O`, the “cytotoxicity increase” value was 21% (inactive).

In the case of `COc1cc(Nc2c(C#N)cnc3cc(OCCCN4CCN(C)CC4)c(OC)cc23)c(Cl)cc1Cl`, the Potency was 21.3 µM (active).

As for `CCOC(=O)c1ccc(I)cc1`, the Potency is 35 µM (active).

`CC1=C(Br)C(=O)C(Br)=C/C1=C(/c1ccccc1S(=O)(=O)O)c1cc(Br)c(O)c(Br)c1C`: the “cytotoxicity increase” value is -5.65% [at 35.3 µM] (inactive).

With `O[C@@H]1CO[C@H]2[C@@H]1OC[C@@H]2O`, the “cytotoxicity increase” value is -6.61% [at 35.3 µM] (inactive).
